Measurements as given in PubChem BioAssay (NCI).
Several values for one entry are separate records, joined by “and”; a condition that tells them apart may be missing. Equal entries are not always repeated. About 83,000 compounds went through this panel and 20% of them were active in at least one assay; those are over-represented in the sample as a whole.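 A percent growth of 40 corresponds to 60% growth inhibition; 0 means no net growth; -100 means all cells died. Active threshold: below 10.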 Values without a mark were called inactive. Activity calls are given as the source filed them.

Legend:
Assay in all cases: NCI-60 one-dose screen, 48 h (100 = growth as untreated, 0 = no growth, -100 = all killed)
[1] = system: BT-549 breast; details: 10 µM unless noted
[2] = system: MDA-MB-435 melanoma; details: 10 µM unless noted
[3] = system: SW-620 colon; details: 10 µM unless noted
[4] = system: MCF7 breast
[5] = system: HCT-116 colon; details: 10 µM unless noted
[6] = system: HCC-2998 colon; details: 10 µM unless noted
[7] = system: KM12 colon; details: 10 µM unless noted

Row | SMILES | growth [1] | growth [2] | growth [3] | growth ([4]; 10 µM unless noted) | growth [5] | growth [6] | growth [7] | growth ([4]; 10 µM) | growth ([4]; 100 µM)
1 | Cc1c(C(N)=O)sc2c1c(=O)n(Cc1ccccc1)c1nnc(S(=O)(=O)CC(=O)Nc3ccc(Cl)cc3)n21 | 75.7% | 46.2% | 39.6% | 73.5% | 15% | 26% | 55% | – | –
2 | ClC1=C(Cl)C(=C2C(Cl)=C(Cl)C(Cl)=C2Cl)C(Cl)=C1Cl | 107% | 105% | 102% | 90.3% | 101% | 109% | 104% | – | –
3 | Cc1cc(NC(=O)Nc2cccc3ccccc23)no1 | 79.9% | 101% | 109% | 84% | 95% | 104% | 112% | – | –
4 | O=C(Nc1ccncc1)C(=O)c1cn(S(=O)(=O)c2cccc(F)c2)c2ccccc12 | 27.8% | -1.83% (active) | 21.7% | 5.06% (active) | 19.5% | 66.2% | 27.6% | – | –
5 | O=C1CC(=O)N(c2ccccc2)O1 | 101% | 104% | 101% | 115% | 101% | 105% | 109% | – | –
6 | CCC1=C(c2ccc(OC)cc2)C(C)(C)Oc2cc(O)c(CN3CCCC3)cc21 | 65.7% | 70.9% | 89.7% | 89.7% | 46.9% | 18.1% | 81.1% | – | –
7 | CC12CCCCC1C(C(N)=O)C(=O)O2 (configuration not stated) | 113% | 120% | 104% | 99.3% | 112% | 99.6% | – | – | –
8 | COc1c(O)cc2oc3cc(O)c(CC=C(C)C)c(O)c3c(=O)c2c1C/C=C(\C)CCC=C(C)C | 99.3% | 78.4% | 41.5% | 21.9% | -29.6% (active) | -0.115% (active) | 25% | – | –
9 | c1csc([C@@H]2C[C@@H]3Cc4ccc5ccccc5c4N2O3)c1 | 112% | 87.1% | 98.5% | 99.8% | 101% | 105% | 103% | – | –
10 | OC(Cc1cccnc1)c1ccccc1 (configuration not stated) | 107% | 110% | 100% | 104% | 107% | 107% | – | – | –
11 | O=C1/C(=C/c2ccc([N+](=O)[O-])o2)Oc2ccc(Cl)cc21 | -53.4% (active) | -72.8% (active) | -78.7% (active) | -24.6% (active) | -26.6% (active) | – | – | – | –
12 | C/C(=C\CCc1ccoc1)CC/C=C(\C)CCCN1CCC(CO)CC1 | 54.2% | 44.2% | 18.2% | 28.9% | 31% | 46.5% | 44.6% | – | –
13 | O=C1Nc2ccccc2C12Nc1cc(Cl)ccc1S2 (configuration not stated) | 76.2% | 95.4% | 120% | 59.7% | 84.5% | 110% | 80.4% | – | –
14 | COc1ccc(Nc2ccnc(NCCCNc3ccnc4cc(Cl)ccc34)n2)cc1 | -16.8% (active) | -94.7% (active) | -48.7% (active) | -2.74% (active) | -100% (active) | -74.9% (active) | – | – | –
15 | CCN1C2=C(SC(=S)C1=C1SC(C(=O)OC)=C(C(=O)OC)S1)SC(=Nc1ccc(OC)cc1)C2=O | -80.5% (active) | -40.3% (active) | -67.4% (active) | 4.13% (active) | -80% (active) | -66.3% (active) | -89.1% (active) | – | –
16 | CCc1ccc(CCN2C(=O)c3ccccc3C2=O)nc1 | 116% | 98.9% | 107% | 89.5% | 109% | 112% | 103% | – | –
17 | COc1ccc(Nc2nccc(N3CCN(c4c5ccc(Cl)cc5nc5ccc(OC)cc45)CC3)n2)cc1 | 90.5% | 55.8% | 60.1% | 37.6% | 24% | 93.9% | 73.9% | – | –
18 | O=C(Nc1ncc([N+](=O)[O-])s1)c1cccc([N+](=O)[O-])c1 | 35.8% | 31.4% | 73.4% | 50.7% | 34.1% | 28.7% | 62.9% | – | –
19 | O=C1Nc2ccc(F)cc2/C1=C/c1nc(-c2ccc(F)cc2)n2ccccc12 | 96.8% | 85% | 80.1% | 85.6% | 91.1% | 108% | 87.6% | – | –

Row | SMILES | growth [1] | growth [2] | growth [3] | growth ([4]; 10 µM unless noted) | growth [5] | growth [6] | growth [7] | growth ([4]; 10 µM) | growth ([4]; 100 µM)
20 | NC(=O)SCC(=O)Nc1ccccc1-c1ccccc1 | 89.4% | 109% | 115% | 94.8% | 87.4% | 95.5% | – | – | –
21 | c1ccc2c(c1)[nH]c1c2cc[n+]2cc3c(cc12)CCCC3 | 72.7% | 11.5% | 20.7% | – | 14.7% | 24.6% | 26.4% | -13.9% (active) | -78.5% (active) and -87.5% (active)
22 | Cn1[nH]cc(/C=N/C(N)=O)c1=O | 113% | 119% | 102% | 99.6% | 109% | 103% | – | – | –
23 | C[C@]12CC[C@@H]3c4ccc(O)c([N+](=O)[O-])c4CC[C@H]3[C@@H]1CC[C@@H]2NS(=O)(=O)c1cccc(Br)c1 | 29.3% | 10.7% | 44.5% | 14.6% | 21.8% | 51.2% | 17.4% | – | –
24 | O=C1C(Cl)=C(N=Nc2c(Cl)c(O)c3ccccc3c2O)C(=O)c2ccccc21 | 62% | -31.7% (active) | 90% | 62.6% | 70.4% | 74.4% | 86.4% | – | –
25 | CCN(CC)c1ccc(CN(CC(=O)c2ccc(Cl)c(Cl)c2)Cc2ccccc2)cc1 | 109% | 106% | 96% | 95.5% | 104% | 107% | 109% | – | –
26 | O=Nc1ccc(O)c(=O)cc1 | 32.5% | 32% | -43% (active) | 20.9% | 2.12% (active) | 97.8% | – | – | –
27 | COC(=O)CC1=C(C)/C(=C/c2[nH]c(-c3ccc[nH]3)cc2OC)N=C1C | 22.3% | -4.71% (active) | 4.66% (active) | -3.82% (active) | -33.6% (active) | 11.3% | 10.2% | – | –
28 | O=C(Nc1ccccc1Cl)c1cnc2ccc(C3CCNCC3)cn12 | 97.8% | 86% | 96.6% | 83.6% | 58.2% | 123% | 110% | – | –
29 | CCCCC(C#N)C(N)=O (configuration not stated) | 114% | 114% | 111% | 97.7% | 98.4% | 104% | 119% | – | –
30 | O=C(CCc1nnc(SCc2ccccc2)s1)c1nc2ccccc2[nH]1 | 108% | 102% | 107% | 92.1% | 95% | 101% | 110% | – | –
31 | CC(C)C/C(=N\NC(=O)c1ccncc1)c1cc(Cl)ccc1O | -1.24% (active) | 32.4% | 31.1% | 5.38% (active) | 0.442% (active) | 28.1% | 25.8% | – | –
32 | O=c1cc(-c2cccnc2)oc2c1ccc1ccccc12 | 81.1% | 67% | 81.5% | 73.6% | 55.7% | 89.2% | 95.8% | – | –
33 | Clc1ccccc1[C@@H]1C[C@@H]2Cc3cc(Br)c4ccccc4c3N1O2 | 50.1% | -32% (active) | 16.6% | 12.7% | 20.3% | 56.4% | 33.5% | – | –
34 | Cc1c(C)c(N2C(=O)C=CC2=O)c(C)c(C)c1N1C(=O)C=CC1=O | 110% | 102% | 81.7% | 103% | 83% | 97.1% | 119% | – | –
35 | CN1CCN(Cc2ccc(NC(=O)c3[nH]ncc3Nc3ccnc4ccnn34)cc2)CC1 | 74.1% | 56.1% | 70.1% | 35.9% | 33.7% | 68.7% | 32.7% | – | –
36 | Cc1ccc(C(=O)Nc2ccc(Cl)cc2C(=O)NCc2ccccc2)cc1 | 103% | 2.07% (active) | 58.9% | 53.9% | 89.9% | 86.9% | 60.5% | – | –
37 | Cc1ccc(C=C2C(Cl)=C(Cl)C(Cl)=C2Cl)cc1 | -31.3% (active) | -61.9% (active) | -77.9% (active) | -23.8% (active) | -100% (active) | -94.8% (active) | -79.6% (active) | – | –
